Screens from PubChem BioAssay.
In the library only some 19% were active in any assay of this set; here they are far more common.
HT1080NT lethal: kills 2HG-producing HT-1080-NT fibrosarcoma cells | HT-1080-NT fibrosarcoma viability, CellTiter-Glo ATP luminescence, 48 h | 1.6% of 360,000 active | Potency, µM (series often up to 46.1 µM), for the others: at the top dose activity, negative = less viability, usual class: cytotoxic | AID 686970;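 note: NT is the 2HG producing partner of a matched IDH1 knockdown line; potency is the fitted concentration of half-maximal effect; 0% = DMSO-treated cells and -100% = media-only wells without cells; nearly all actives have a fitted effect of over 55% in size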
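HT-1080-NT; 750 cells/well; 5% FBS RPMI; 48 h compound, 37 degrees C; CellTiter-Glo luminescence; curve fitting and curve-class assignment.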
IL-1B inflam inh: blocks inflammasome-driven IL-1 beta release | THP-1 LPS/ATP IL-1B secretion, AlphaLISA, 16 h; hits give low values | 4.7% of 360,000 active | activity change, % at 57.5 µM; in the data active = activity change below about -50%; inconclusive = mostly about -30% to -49%
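Secreted IL-1B measured by AlphaLISA bead assay after 16 h compound exposure of THP-1 cells; compounds (final up to 57.5 uM) added 1 h before LPS (250 ng/mL) and ATP (1.25 mM) stimulation; lower signal means less secretion.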
DT40 TDP1 no CPT: qHTS for Inhibitors of human tyrosyl-DNA phosphodiesterase 1 (TDP1): qHTS in cells in absence of CPT; 15% of 420,000 active; Potency, µM (series often up to 46.2 µM), inactives show top-dose activity change, negative = growth inhibition, actives largely listed as inhibitors; DT40 Tdp1-/- hTDP1 cells, no CPT, ATP luminescence, 48 h; note: potency is the fitted concentration of half-maximal effect; nearly all actives have a fitted effect of over 55% in size
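Chicken DT40 Tdp1-/- cells stably complemented with human TDP1 were seeded at 400 cells/well with DMSO in place of 20 nM camptothecin. After compound pinning, cells grew at least 48 hr at 37 °C; viability read by CellTiter-Glo luminescence.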
HT1080 IDH1KD tx: HT-1080 IDH1 knockdown cell toxicity (counter line). 2% of 360,000 active. HT-1080 IDH1 knockdown viability, ATP luminescence, 48 h. Potency, µM (series often up to 46.1 µM), for inactives: top-dose activity, negative = toxicity, hits mostly cytotoxic;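 note: potency is the fitted concentration of half-maximal effect; 0% = DMSO wells and -100% = cell-free medium wells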
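Knockdown cells (IDH1KD HT-1080) received compounds 2 h after plating at 750 cells/well and were kept 48 h at 37 °C in 5% FBS RPMI. A CellTiter-Glo luminescence read gave % activity for curve fitting.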
TDP1 cell CPT: DT40-hTDP1 cell growth loss with CPT; Potency, µM (top dose mostly 46.2 µM), for the others: top-dose activity change, negative = growth inhibition, most hits filed as inhibitors; AID 686979; 12% of 420,000 active; chicken DT40 Tdp1-/-;hTDP1 cells + 20 nM CPT, ATP luminescence, 48 h; note: potency is the fitted concentration of half-maximal effect; nearly all actives have a fitted effect of over 55% in size
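Chicken DT40 Tdp1-/- cells stably complemented with human TDP1 were seeded at 400 cells/well in medium containing 20 nM camptothecin, exposed to pin-transferred compounds, and grown at 37 °C for at least 48 hr. Viability was read as ATP luminescence.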
* marks the source's active call; other numbers are inactive results; ? = inconclusive; · = no result shown; ! = not active in a repeat; [ ] = remark or other dose. Unless noted, calls come from the whole dose curve; as a rule, active = well fitted curve in the direction sought with a large enough effect; inconclusive = small, poorly fitted or top-dose-only effect, or another doubt; inactive = no such curve, though single readings can be large; an effect the other way counts as inactive or inconclusive. Unless noted, % is set by controls: 0 for no effect and ±100 for the full control effect.

SMILES	HT1080NT lethal	IL-1B inflam inh	DT40 TDP1 no CPT	HT1080 IDH1KD tx	TDP1 cell CPT
CCOc1cc(NC(=O)c2ccccn2)c(OCC)cc1NC(=O)c1ccc(Cl)cc1	4%	29	1.2µM*	1%	1.5µM*
CC1(C)CC(=O)C2=C(C1)OC(N)=C(C#N)C21C(=O)N(CN2CCOCC2)c2ccccc21 (stereo unspecified)	0%	3	-7%	0%	-23%
CC(C)(C)c1ccc(S(=O)(=O)N2CCC(c3ccncc3)CC2)cc1	·	·	8.2µM*	·	13µM*
CC(/C=C/c1ccc2c(c1)OCO2)=N\NC(=O)c1cccc([N+](=O)[O-])c1	6%	-8	15µM*	-4%	21µM*
CC(C)(C)c1cc(Cl)ccc1OCCn1ccnc1	-24%	-53*	?	?	-4%
CCN(CC)C(=O)c1cccc(NC(=O)c2cc(-c3ccccn3)nc3ccccc23)c1	2%	3	16µM*	8%	?
COc1ccc(CCC(=O)NCC23CC4CC(CC(C4)C2)C3)cc1	0%	5	-16%	8%	-27%
COc1cc(O)c(CCC(=O)c2ccc(OC)c(OC)c2)c(OC)c1	5%	-24	?	-14%	21µM*
CC1=NN(C(N)=S)C(=O)C1N=Nc1ccccc1 (stereo unspecified)	8%	10	?	3%	?
CC(C)Oc1ccc(CNC(=O)C2=Cc3ccccc3OC2)cc1	·	·	?	·	21µM*
CCOC(=O)C(CCC(C)=O)C(=O)c1ccccc1 (stereo unspecified)	13%	16	-13%	6%	19%
CCCCn1c(SCCN2CCCCC2)nc2c1c(=O)n(C)c(=O)n2C	-3%	2	-28%	3%	-30%
Cc1ccc(-c2c3c(=O)n(C)c(=O)n(C)c3cn2Cc2ccccc2)cc1	-4%	-27	?	2%	?
CC1Cc2cc(S(=O)(=O)CCC(=O)NCc3ccccc3Cl)ccc2N1C(=O)C1CC1 (stereo unspecified)	·	·	7.3µM*	·	7.3µM*
O=C(O)CCn1cnc2onc(-c3cc(F)cc(F)c3)c2c1=O	·	·	5%	·	1%
CCCCCCc1nnc(N)s1	14%	-2	-2%	4%	4%
CC(NC(=O)c1ccco1)C(=O)N1CCN(c2cccc(C(F)(F)F)c2)CC1 (stereo unspecified)	-10%[9.24 µM]	0	10µM*	-3%	13µM*
O=C(CC1CCCC1)NCCS(=O)(=O)N1CCN(c2ccccc2F)CC1	-11%	13	?	-14%	?
CC(C)(C)NC(=O)COc1coc(CN2CCN(Cc3ccccc3)CC2)cc1=O	-1%	22	-19%	19%	17%
CCc1ccccc1NC(=O)Cn1nc2c3cc(F)ccc3n(Cc3cccc(C)c3)cc-2c1=O	·	·	-2%	·	-2%
CCCNC(=O)C1(C)CCN(C(=O)c2oc3ccccc3c2C)C1 (stereo unspecified)	0%	15	-15%	26%	-8%
Cc1cc(/C=N/n2cnnc2)c(C)n1-c1ccc(OCc2ccc(Cl)cc2Cl)cc1	23µM*	-80*	5.8µM*	-24%[9.24 µM]	7.3µM*
COc1ccc(CNC(=O)CCC2N=C3c4ccccc4N=C(SCC(=O)NCCc4ccc(OC)c(OC)c4)N3C2=O)cc1 (stereo unspecified)	·	·	?	·	-22%
CCc1ccc2[nH]c(=O)c(CN(Cc3nnnn3C3CCCC3)C3CCCCC3)cc2c1	-12%	?	?	?	?
CC1(C(=O)NS(=O)(=O)c2ccccc2C(F)(F)F)CCN1C(=O)c1cccc(F)c1 (stereo unspecified)	13%	31	-14%	12%	-10%
CCOC(=O)[C@]12CCC=C1N(CCC1=CCCCC1)C(=O)[C@H](CC(=O)NCCCCc1ccccc1)C2	?	16	21µM*	?	?
CC(C)OC(=O)/C(=C\c1ccccc1)NC(=O)c1ccccc1	1%	-2	0%	-1%	0%
COc1ccc2ncc3c(-c4ccc(C)c(C)c4)nn(CC(=O)NC4CCCCC4)c3c2c1	·	·	12µM*	·	8.2µM*
CN(C)c1nc(NC(C)(C)C)nc(NC(C)(C)C)n1	-3%	24	21µM*	0%	?
